Structures can show the parent of a compound that is named as a salt. ± gives the standard deviation of the averaged measurements.
test system: E. coli TESEC Alr+ wild-type control; test: growth (OD600 after 10 h); higher = more growth (less inhibition); conditions: compound 0.1 mM; raw OD600 reference: median of DMSO wells 0.49, cell-free background 0.052
Protocol: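 TESEC Mtb Alr E. coli (ΔaraC ΔtolC ΔentC Δalr ΔdadX, arabinose-inducible Mtb Alr) or the Alr+ wild-type control strain, grown in defined M9-fructose medium without D-alanine in 96-well plates with Prestwick library compounds at 0.1 mM and 1% DMSO. Low Alr induction is 0.1 µM arabinose and high induction is 10 mM arabinose.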

CCCCCCNC(=O)n1cc(F)c(=O)[nH]c1=O [Carmofur] and O=c1[nH]c(=O)n([C@H]2C[C@H](O)[C@@H](CO)O2)cc1I [Idoxuridine] are within error of each other in growth: 0.508 ± 0.04 for the first, 0.483 ± 0.064 for the second.

Compared with CC[N+](C)(CC)CCOC(=O)C1c2ccccc2Oc2ccccc21 [Methantheline bromide], CC(=O)CC(c1ccccc1)c1c(O)c2ccccc2oc1=O (stereo not given) [Warfarin] is lower in growth: 0.592 ± 0.017 for the first, 0.492 ± 0.081 for the second.

Going from CO[C@@H]1[C@@H](OC(N)=O)[C@@H](O)[C@H](Oc2ccc3c(O)c(NC(=O)c4ccc(O)c(CC=C(C)C)c4)c(=O)oc3c2C)OC1(C)C [Novobiocin sodium salt] to CC1(C)O[C@@H]2C[C@H]3[C@@H]4CCC5=CC(=O)C=C[C@]5(C)[C@H]4[C@@H](O)C[C@]3(C)[C@]2(C(=O)CO)O1 [Desonide], the growth rises from 0.0556 ± 0.0007 to 0.496 ± 0.062.

Compared with CCn1nc(C(=O)O)c(=O)c2cc3c(cc21)OCO3 [Cinoxacin], CC1CCc2cc(F)cc3c(=O)c(C(=O)O)cn1c23 (stereo not given) [Flumequine] is lower in growth: 0.0852 ± 0.0034 for the first, 0.0527 ± 0.00046 for the second.

NCCNCCNCCNCCN [Tetraethylenepentamine pentahydrochloride] and NCCCCCC(=O)O [Aminocaproic acid] are within error of each other in growth: 0.4747 ± 0.0042 for the first, 0.463 ± 0.025 for the second.

Cn1nnc2c(C(N)=O)ncn2c1=O [Temozolomide] and Cn1c(=O)c2[nH]cnc2n(C)c1=O [Aminophylline] are within error of each other in growth: 0.539 ± 0.076 for the first, 0.513 ± 0.08 for the second.

CNC1(C)C2CCC(C2)C1(C)C (stereo not given) [Mecamylamine hydrochloride] and CN1C2CCCC1CC(NC(=O)c1nn(C)c3ccccc13)C2 (stereo not given) [Granisetron] are within error of each other in growth: 0.462 ± 0.03 for the first, 0.549 ± 0.068 for the second.

Going from Cc1scc2c1N(C(=O)CN1CCN(C)CC1)c1ccccc1NC2=O [Telenzepine dihydrochloride] to CN1CCC(=C2c3ccccc3CCc3sccc32)CC1 [Pizotifen malate], the growth falls from 0.545 ± 0.024 to 0.146 ± 0.012.

Going from CN(C(=O)CN(CCO)CC(=O)N(C)C(C)(C)Cc1ccccc1)C(C)(C)Cc1ccccc1 [Oxethazaine] to O=C(Nc1ccccc1)OCC(CN1CCCCC1)OC(=O)Nc1ccccc1 (stereo not given) [Diperodon hydrochloride], the growth rises from 0.0484 ± 0.00076 to 0.405 ± 0.02.

Going from Nc1ncn(C2OC(CO)C(O)C2O)c(=O)n1 (stereo not given) [Azacytidine-5] to Nc1nc(F)nc2c1ncn2[C@@H]1O[C@H](CO)[C@@H](O)[C@@H]1O [Fludarabine], the growth rises from 0.4795 ± 0.0037 to 0.626 ± 0.044.

Going from O=C(O)Cc1cc(I)c(Oc2ccc(O)c(I)c2)c(I)c1 [Tiratricol, 3,3',5-triiodothyroacetic acid] to CCOC(=O)[C@@](C)(N)Cc1ccc(O)c(O)c1 [Methyldopate hydrochloride], the growth rises from 0.0593 ± 0.0022 to 0.469 ± 0.013.

Compared with CCOc1ccccc1OC(c1ccccc1)C1CNCCO1 (stereo not given) [Reboxetine mesylate], O=C(OCC(O)CO)c1ccccc1Nc1ccnc2cc(Cl)ccc12 (stereo not given) [Glafenine hydrochloride] is lower in growth: 0.542 ± 0.061 for the first, 0.374 ± 0.0054 for the second.

Compared with O=C(O)c1ccccc1Nc1cccc(C(F)(F)F)c1 [Flufenamic acid], CC(C)(C(=O)c1cccnc1)c1cccnc1 [Metyrapone] is higher in growth: 0.114 ± 0.0046 for the first, 0.637 ± 0.095 for the second.

CCCC(=O)Nc1ccc(OCC(O)CNC(C)C)c(C(C)=O)c1 (stereo not given) [Acebutolol hydrochloride] and CC(C)(C)NC[C@@H](O)COc1cccc2c1CCCC2=O [(+) -Levobunolol hydrochloride] are within error of each other in growth: 0.46 ± 0.044 for the first, 0.546 ± 0.077 for the second.

C[N+](C)(C)CCOC(N)=O [Carbachol] and CCCOc1ccc(C(=O)OCCN(CC)CC)cc1N [Proparacaine hydrochloride] are within error of each other in growth: 0.492 ± 0.011 for the first, 0.469 ± 0.043 for the second.

CN1C(=O)CC(c2ccccc2)C1=O (stereo not given) [Phensuximide] and O=C(O[C@@H]1C[C@@H]2C[C@H]3C[C@H](C1)N2CC3=O)c1c[nH]c2ccccc12 [Dolasetron mesilate] are within error of each other in growth: 0.544 ± 0.076 for the first, 0.473 ± 0.027 for the second.

CCOC(=O)NNc1nncc2ccccc12 [Todralazine hydrochloride] and c1ccc(CNc2ncnc3nc[nH]c23)cc1 [Aminopurine, 6-benzyl] are within error of each other in growth: 0.452 ± 0.021 for the first, 0.509 ± 0.077 for the second.

CC(C)(CO)C(O)C(=O)NCCCO (stereo not given) [Panthenol (D)] and COCC(=O)Nc1c(I)c(C(=O)NCC(O)CO)c(I)c(C(=O)N(C)CC(O)CO)c1I (stereo not given) [Iopromide] are within error of each other in growth: 0.5 ± 0.047 for the first, 0.464 ± 0.037 for the second.

First: CC(C)NC(=N)NC(=N)Nc1ccc(Cl)cc1 [Proguanil hydrochloride]
Second: COc1cc(NC(C)CCCN)c2ncccc2c1 (stereo not given) [Primaquine diphosphate]
The growth of the first is higher: 0.475 ± 0.012 for the first, 0.267 ± 0.025 for the second.

Compared with CCN1CCCC1CNC(=O)c1cc(S(N)(=O)=O)ccc1OC (stereo not given) [Sulpiride], CC(C)(C)NCC(O)COc1cccc2c1CCC(=O)N2 (stereo not given) [Carteolol hydrochloride] is higher in growth: 0.525 ± 0.011 for the first, 0.649 ± 0.043 for the second.
